# Active and inactive are the calls of the source. Unless noted, the rule behind the calls is not given here.
# What was measured:
# [1] = test system: XIP peptide (Xip251-270) binding; assay: XIP fragment 251-270 binding compounds – biochemical, small-molecule microarray, fluorescence 635/667 nm, 0.1 µg/mL protein, primary screen (AID 1182); conditions: fluorescent protein binding, 635 nm, higher = more signal, called active from +8 up or from −8 down
# XIP peptide (Xip251-270) = assay: compounds binding XIP fragment 251-270 – biochemical, small-molecule microarray, fluorescence 635/667 nm, 0.5 µg/mL protein, primary screen (AID 1183); conditions: fluorescence 635 nm, higher = more signal
# [2] = blood-stage malaria parasite viability loss – strain 3D7, DAPI fluorescence, 100 nL, primary screen (AID 1184);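 note: parasites grown inside human red blood cells in medium with human serum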; conditions: P. falciparum 3D7 growth, 3 d, higher = more signal
# [3] = molecular target: Homeobox protein Hox-A13 (Mus musculus) (UniProt Q62424); assay: disruptors of Hoxa13 oligonucleotide interaction – biochemical, fluorescence polarization, labeled oligonucleotide, primary screen (AID 1185); conditions: Hoxa13:DNA binding, 15 min, higher = more signal, called active from +8 up or from −8 down
# [4] = blockers of DNA damage checkpoint Chk1 activation – imaging, HeLa, hydroxyurea, phospho-Chk1 antibody, percent positive cells, primary screen (AID 1186); conditions: hydroxyurea-induced phospho-Chk1 immunofluorescence imaging, higher = more signal
# [5] = blockers of DNA damage checkpoint Chk1 activation – imaging, HeLa, hydroxyurea, phospho-Chk1 nuclear intensity, primary screen (AID 1187); conditions: hydroxyurea-induced phospho-Chk1 immunofluorescence imaging, higher = more signal
# Homeobox protein Hox-A13 (Mus musculus), sequence (Q62424 whole entry, looked up): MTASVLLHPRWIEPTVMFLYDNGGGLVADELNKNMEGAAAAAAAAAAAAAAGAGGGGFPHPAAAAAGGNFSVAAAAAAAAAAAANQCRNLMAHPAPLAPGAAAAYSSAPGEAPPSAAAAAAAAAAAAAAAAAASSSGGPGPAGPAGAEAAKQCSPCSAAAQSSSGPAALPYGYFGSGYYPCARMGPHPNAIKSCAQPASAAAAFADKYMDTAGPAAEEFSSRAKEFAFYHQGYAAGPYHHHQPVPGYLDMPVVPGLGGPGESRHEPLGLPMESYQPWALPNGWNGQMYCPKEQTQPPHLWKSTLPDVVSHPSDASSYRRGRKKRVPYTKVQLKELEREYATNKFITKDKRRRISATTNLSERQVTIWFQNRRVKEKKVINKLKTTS
Compound,composite z-score [1],composite z-score (XIP peptide (Xip251-270)),z-score [2],z-score [3],z-score [4],z-score [5]
CN(C)CCCNC(=O)[C@@]1(c2ccc([N+](=O)[O-])cc2)CC(=O)N(C2CCCCC2)[C@@H]1c1ccc(CO)cc1I,-0.117 (inactive),0.248,-2.17,0.362 (inactive),-0.227 (inactive),-0.413 (inactive)
O=C1C2C=CC(C(O)C3CCCCC3)N(Nc3ccc([N+](=O)[O-])cc3)C2C(=O)N1c1ccccc1 (stereo not drawn),-0.375 (inactive),0.526,-1.5,-2.33 (inactive),-0.0882 (inactive),-0.177 (inactive)
OC([C@@H]1CC(c2ccccc2)=NO1)[C@H]1CC(c2ccccc2)=NO1 (stereo partly drawn),0.267 (inactive),-0.444,0.557,-0.163 (inactive),-0.801 (inactive),-1.25 (inactive)
COCCOC(=O)N1C(=O)[C@@]2(c3cc(C#CCCO)ccc31)[C@H](C(=O)N1CCc3cc(OC)c(OC)cc3C1)[C@H]1C(=O)O[C@H](c3ccccc3)[C@H](c3ccccc3)N1[C@@H]2c1ccc(O)cc1,1.55 (inactive),0.798,-0.439,-2.01 (inactive),-0.463 (inactive),-0.656 (inactive)
CC(C)C[C@H]1NC(=O)[C@@]23C(=O)N[C@@H](Cc4ccccc4)C2[C@H](C)[C@@]2(C)O[C@H]2C3/C=C/C/C=C\CNC(=O)[C@H](Cc2ccccc2)NC1=O (stereo partly drawn),0.303 (inactive),0.725,-1.45,-7.51 (inactive),-0.0464 (inactive),0.426 (inactive)
O=C1C2C=CC(C(O)c3ccc(F)cc3)N(Nc3ccccc3F)C2C(=O)N1c1ccccc1 (stereo not drawn),1.27 (inactive),0.252,0.712,-3.25 (inactive),0.186 (inactive),0.154 (inactive)
CC(C)(C)OC(=O)CC[C@]12N=C(c3ccc(OCCCO)cc3)O[C@H]1c1ccccc1N(CCS(=O)(=O)c1ccccc1)C2=O,1.11 (inactive),0.781,-1.96,-2.7 (inactive),-0.266 (inactive),-0.249 (inactive)
CCOC(=O)C1=CCC(c2ccc(C)cc2)N(S(=O)(=O)c2ccc(C)cc2)C1 (stereo not drawn),0.34 (inactive),0.46,-1.65,-2.32 (inactive),0.283 (inactive),0.449 (inactive)
CCOC(=O)C1=CCC(c2ccccc2)N(S(=O)(=O)CC[Si](C)(C)C)C1 (stereo not drawn),-0.0447 (inactive),0.113,-0.391,-2.31 (inactive),-0.262 (inactive),0.0088 (inactive)
C=CCNC(=O)[C@@H]1[C@H]2C(=O)O[C@H](c3ccccc3)[C@H](c3ccccc3)N2[C@H](c2ccc(OCCO)cc2)[C@@]12C(=O)Nc1ccc(C#CCCO)cc12,0.95 (inactive),0.77,-1.02,-3.63 (inactive),0.0523 (inactive),0.205 (inactive)
C=CCOC(=O)[C@@H]1[C@H]2C(=O)O[C@H](c3ccccc3)[C@H](c3ccccc3)N2[C@H](c2ccc(OCCOC(=O)[C@@H]3C[C@@H]4C(=O)N[C@@H](Cc5ccccc5)C(=O)N4[C@@H]3c3ccc(O)cc3)cc2)[C@@]12C(=O)Nc1ccc(I)cc12,0.895 (inactive),0.736,-1.95,-0.584 (inactive),0.193 (inactive),0.453 (inactive)
NC(=O)[C@@H]1[C@H]2C(=O)O[C@H](c3ccccc3)[C@H](c3ccccc3)N2[C@H](c2ccc(O)cc2)[C@@]12C(=O)Nc1ccc(C#CC3(O)CCCCCC3)cc12,0.734 (inactive),0.458,0.907,-3.37 (inactive),-0.0527 (inactive),0.0812 (inactive)
C[C@@H]1ON(c2cccc(C(=O)OC(C)(C)C)c2)[C@H](c2ccc(Br)cc2)[C@H]1C(=O)N1C(=O)OC[C@H]1Cc1ccccc1,0.543 (inactive),0.615,-0.829,-0.923 (inactive),0.0511 (inactive),0.176 (inactive)
CN(C)CCCNC(=O)[C@@]1(C)c2ccccc2C(=O)N(Cc2cc(F)cc(C(F)(F)F)c2)[C@H]1c1ccc(CO)cc1,-0.55 (inactive),-0.114,-0.809,-2.15 (inactive),0.0595 (inactive),0.121 (inactive)
COc1ccc([C@H]2C[C@H]3C(Br)=C[C@@H]2C(=O)[C@]32CO2)cc1,-0.244 (inactive),-0.22,-0.518,-0.444 (inactive),0.0297 (inactive),-0.237 (inactive)
O=C1NC(=O)C2C1C=CC(C(O)c1ccccc1)N2Nc1ccc(Cl)cc1Cl (stereo not drawn),-0.0839 (inactive),0.812,0.416,-5.54 (inactive),-0.346 (inactive),-0.621 (inactive)
CN1C(=O)C2C=CC(C(O)C3=C[C@H]4C[C@@H](C3)C4(C)C)N(Nc3ccccc3)C2C1=O (stereo partly drawn),0.654 (inactive),0.151,0.821,-3.75 (inactive),-0.556 (inactive),-0.864 (inactive)
COC(=O)[C@@]1(Cc2ccc(OC)cc2)[C@H]2c3cc(C(=O)N4CCCC4)n(Cc4ccsc4Br)c3C[C@H]2CN1C(=O)c1ccccc1,-0.0625 (inactive),0.75,-1.59,-5.51 (inactive),-0.592 (inactive),-1.13 (inactive)
COCCOC(=O)N1C(=O)[C@@]2(c3cc(C#Cc4ccc(OC)cc4)ccc31)[C@H](c1ccccc1OCCO)N1[C@H](c3ccccc3)[C@H](c3ccccc3)OC(=O)[C@H]1[C@@H]2C(=O)N1CCN(c2ncccn2)CC1,-0.349 (inactive),0.59,-1.86,0.484 (inactive),0.0768 (inactive),0.273 (inactive)
C=CCNC(=O)[C@H]1[C@@H]2C(=O)O[C@@H](c3ccccc3)[C@@H](c3ccccc3)N2[C@@H](c2ccc(OCCO)cc2)[C@]12C(=O)Nc1ccc(C#CC3=CCCCC3)cc12,0.116 (inactive),0.731,-1.19,3.25 (inactive),0.151 (inactive),0.359 (inactive)
COCCOC(=O)N1C(=O)[C@@]2(c3cc(C#CC4=CCCCC4)ccc31)[C@H](C(N)=O)[C@H]1C(=O)O[C@H](c3ccccc3)[C@H](c3ccccc3)N1[C@@H]2c1ccc(OCCO)cc1,0.134 (inactive),0.729,-2,2.15 (inactive),-0.116 (inactive),-0.321 (inactive)
CC(C)(C)OC(=O)CC[C@@]1(C(=O)NCC(O)CO)N=C(c2ccc(OCCCO)cc2)O[C@@H]1c1ccccc1N=[N+]=[N-] (stereo partly drawn),1.01 (inactive),0.795,-1.86,-4.43 (inactive),-0.436 (inactive),-0.65 (inactive)

Compound,composite z-score [1],composite z-score (XIP peptide (Xip251-270)),z-score [2],z-score [3],z-score [4],z-score [5]
O=C1c2ccccc2[C@@]2(Cc3ccccc3N(CC(F)(F)F)C2=O)[C@H](c2ccc(CO)cc2)N1Cc1ccccc1Cl,0.0764 (inactive),0.182,-0.699,0.0876 (inactive),-0.19 (inactive),-0.245 (inactive)
CN(C)C(=O)[C@]1(Cc2ccccc2CN=[N+]=[N-])N=C(c2ccc(OCCCO)cc2)O[C@@H]1c1ccccc1CN=[N+]=[N-],1.01 (inactive),0.637,-2.68,-0.212 (inactive),-0.123 (inactive),-0.249 (inactive)
COCCCN1C(=O)[C@@]2(Cc3ccccc31)c1ccccc1C(=O)N(Cc1ccccc1C(F)(F)F)[C@H]2c1ccc(CO)cc1,-0.219 (inactive),0.55,-0.698,-0.825 (inactive),0.25 (inactive),0.49 (inactive)
COc1ccc(C(O)C2C=CC3C(=O)N(c4ccccc4)C(=O)C3N2Nc2ccc(C(C)C)cc2)cc1OCc1ccccc1 (stereo not drawn),0.658 (inactive),0.8,0.1,-0.47 (inactive),-0.309 (inactive),-0.472 (inactive)
COc1ccc([Si](C)(C)[C@@H]2[C@@H](CCO)O[C@]3(C(=O)N(Cc4ccc(N5C(=O)COc6ccccc65)cc4)c4ccccc43)[C@H]2C)cc1,0.906 (inactive),0.811,-2.81,-2.08 (inactive),-0.591 (inactive),-1.55 (inactive)
CCOC(=O)C[C@H]1[C@H](OC(=O)Cc2ccc3c(c2)OCO3)[C@@H](NC(=O)c2ccc(-c3ccccc3)cc2)c2cc(OCCCO)ccc2N1C(=O)Cc1ccc(OC)cc1,0.784 (inactive),0.0066,-1.72,-1.61 (inactive),-0.324 (inactive),-0.116 (inactive)
CC(=O)NCCCC[C@@H]1NC(=O)[C@@H]2C[C@H](C(=O)NCCCCCCNC(=O)CS)[C@H](c3cccc(OCCO)c3)N2C1=O,0.732 (inactive),0.669,-0.523,-4.5 (inactive),-0.223 (inactive),-0.0198 (inactive)
COCCOC(=O)N1C(=O)[C@@]2(c3ccccc31)[C@H](c1ccc(O)cc1)N1[C@H](c3ccccc3)[C@H](c3ccccc3)OC(=O)[C@H]1[C@@H]2C(=O)NC[C@H](O)c1ccccc1,2.15 (inactive),0.837,-0.682,-5.58 (inactive),-0.229 (inactive),-0.211 (inactive)
COc1ccc(C(O)C2C=CC3C(=O)NC(=O)C3N2Nc2ccccn2)cc1 (stereo not drawn),-1.2 (inactive),0.658,0.557,-1.88 (inactive),0.723 (inactive),0.51 (inactive)
Cc1ccc(S[C@]2(C(=O)NCC(F)(F)F)CC(=O)N(C(C)C)[C@@H]2c2ccc(CO)cc2I)cc1,-0.268 (inactive),-0.467,-0.181,-2.7 (inactive),0.295 (inactive),0.84 (inactive)
C=CCOC(=O)[C@H]1[C@@H]2C(=O)O[C@@H](c3ccccc3)[C@@H](c3ccccc3)N2[C@@H](c2ccc(OCCOC(=O)[C@@H]3C[C@@H]4C(=O)N[C@@H](CCCC[N+](C)(C)C)C(=O)N4[C@@H]3c3ccc(O)cc3)cc2)[C@]12C(=O)Nc1ccccc12,0.543 (inactive),0.637,0.327,6.39 (inactive),-0.75 (inactive),-0.282 (inactive)
COc1cc2c(cc1OC)CN(C(=O)[C@H]1[C@@H]3C(=O)O[C@@H](c4ccccc4)[C@@H](c4ccccc4)N3[C@@H](c3ccc(O)cc3)[C@]13C(=O)Nc1ccc(C#CC4=CCCCC4)cc13)CC2,0.546 (inactive),0.795,-2.08,1.4 (inactive),0.138 (inactive),0.352 (inactive)
O=C1O[C@H](c2ccccc2)[C@H](c2ccccc2)N2[C@H]1[C@@H](C(=O)O)[C@]1(C(=O)Nc3ccc(C#CC4=CCCCC4)cc31)[C@H]2c1ccccc1OCCO,0.746 (inactive),0.745,-1.86,-2.65 (inactive),0.144 (inactive),-0.0653 (inactive)
O=C1OCCC/C=C\[C@H]2OC34C=CCN(Cc5ccccc5)C(=O)[C@H]3N(CCCCCCO)C(=O)[C@@H]4C12 (stereo partly drawn),0.704 (inactive),-0.819,-0.364,-5.34 (inactive),-0.121 (inactive),0.0626 (inactive)
CCCC=C(CCC)[C@@H](NS(=O)(=O)c1cccs1)c1ccc(C(=O)OC)cc1,0.219 (inactive),0.507,-0.677,-3.19 (inactive),-0.284 (inactive),0.0089 (inactive)
COC(=O)[C@@]1(Cc2ccc(F)cc2)[C@H]2c3cc(C(=O)N(C)C)n(CC4CC4)c3C[C@H]2CN1C(=O)c1ccccc1,0.308 (inactive),0.524,-1.33,-2.84 (inactive),-1.45 (inactive),-1.76 (inactive)
[N-]=[N+]=Nc1ccccc1[C@H]1OC(c2ccc(OCCCO)cc2)=N[C@@]1(Cc1ccccc1)C(=O)O,0.387 (inactive),0.686,-1.23,-5.18 (inactive),-0.48 (inactive),-0.822 (inactive)
CCCCCCC#C[Si](O[C@H](c1ccccc1)c1cn([C@H](CO)Cc2ccccc2)nn1)(C(C)C)C(C)C,0.207 (inactive),0.0718,0.221,-1.34 (inactive),-0.653 (inactive),-0.496 (inactive)
CC(C)c1ccc(NN2C(C(O)C(c3ccccc3)c3ccccc3)C=CC3C(=O)N(c4ccccc4)C(=O)C32)cc1 (stereo not drawn),0.234 (inactive),0.739,-0.536,-2.67 (inactive),0.286 (inactive),0.207 (inactive)
O=C1OCCC/C=C\[C@H]2OC34C=CCN(Cn5nnc6ccccc65)C(=O)[C@H]3N(CCCCCCO)C(=O)[C@@H]4C12 (stereo partly drawn),-0.0221 (inactive),-0.0976,-0.395,-4.38 (inactive),-0.471 (inactive),0.832 (inactive)
COc1ccc(C(O)C2C=CC3C(=O)NC(=O)C3N2Nc2ccccn2)c2ccccc12 (stereo not drawn),0.123 (inactive),-0.034,0.8,-1.97 (inactive),0.141 (inactive),-0.22 (inactive)
